The target in assay [1] is Retinoic acid receptor RXR-alpha (Homo sapiens) (UniProt P19793). Put plainly: OT_NURR1_NURR1RXRa_1440: Odyssey Thera (OT) 24-hour HEK293T Protein Complementation Assay for Nurr1/retinoid X receptor (RXR) (AID 2283386; active = hit-call score of the fitted dose curve at least 0.9, where 1 is the maximum). Put shortly:
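Fluorescence PCA read-out; HEK293T; 24 h post-dose; bait/prey fused to reporter fragments; gain-of-signal fit vs DMSO negative control.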

Assay [2] has as its target Peroxisome proliferator-activated receptor gamma (Homo sapiens) (UniProt P37231). Put plainly: OT_PPARg_PPARgSRC1_0480: Odyssey Thera (OT) 8-hour Protein-Complementation Assay for Peroxisome Proliferator-activated Receptor Gamma / SRC-1 Co-activator (AID 2283387; active = hit-call score of the fitted dose curve at least 0.9, where 1 is the maximum). Put shortly:
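HEK293T transiently transfected with PPARg and SRC-1 fused to Venus YFP fragments, compounds 8 h at 37C. Fixed, Draq5-stained cells imaged; nuclear/cytoplasmic 488 nm fluorescence ratio over at least 350 cells per image; gain fitted versus DMSO.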

For assay [3] the target is unchanged. Put plainly: OT_PPARg_PPARgSRC1_1440: Odyssey Thera (OT) 24-hour Protein-Complementation Assay for Peroxisome Proliferator-activated Receptor Gamma/ SRC-1 Co-activator (AID 2283388; active = hit-call score of the fitted dose curve at least 0.9, where 1 is the maximum). Put shortly: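 HEK293T cells transiently transfected with PPARg and SRC-1 fused via (Gly4Ser)2 linker to split Venus YFP fragments (IFP1/IFP2) were dosed 24 h; fixed, Draq5-stained, imaged at 488/635 nm; nuclear/cytoplasmic fluorescence ratio scored versus DMSO baseline, gain-of-signal.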

Assay [4] can be described thus: CEETOX_H295R_11DCORT: CeeTox H295R High-throughput Steroidogenesis Assay for 11-Deoxycortisol (11DCORT) (AID 2283432). The following applies: actives raise or lower the signal. Put shortly:
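H295R cells prestimulated 48 h with 10 uM forskolin, then exposed 48 h to chemical in 0.1% DMSO. 11-Deoxycortisol in medium quantified by HPLC-MS/MS after MTBE extraction; bidirectional fit versus DMSO. MTT viability read in same wells.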

The nature of assay [5]: CEETOX_H295R_OHPREG: CeeTox H295R High-throughput Steroidogenesis Assay for OH-Pregnenolone (OHPREG) (AID 2283434). The settings on record: actives raise or lower the signal. Put shortly: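 Secreted 17alpha-hydroxypregnenolone measured by HPLC-MS/MS after liquid-liquid extraction. Human adrenal H295R cells received 48 h forskolin (10 uM) stimulation before 48 h chemical exposure at 0.1% final DMSO; MTT viability in same wells; bidirectional fit against DMSO.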

Assay [6] in a line: CEETOX_H295R_OHPROG: CeeTox H295R High-throughput Steroidogenesis Assay for OH-Progesterone (OHPROG) (AID 2283435).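 For AC50: 17alpha-hydroxyprogesterone secreted into medium measured by HPLC-MS/MS.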 The following applies: actives raise or lower the signal. The procedure, abridged: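 HPLC-MS/MS quantification of 17alpha-hydroxyprogesterone secreted by H295R cells after 48 h chemical exposure, following 48 h 10 uM forskolin prestimulation. Gain or loss of signal fitted relative to DMSO. Viability checked by MTT in the same wells.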

A short description of assay [7]: CEETOX_H295R_CORTIC: CeeTox H295R High-throughput Steroidogenesis Assay for Corticosterone (CORTIC) (AID 2283437). The following applies: actives raise or lower the signal. The procedure, abridged:
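Medium corticosterone was quantified by tandem mass spectrometry following 48 hours of chemical exposure (0.1% DMSO) in human H295R cells previously stimulated 48 hours with 10 uM forskolin. Viability checked by MTT; chemicals diluted and retested when viability fell below 70%.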

A short description of assay [8]: CEETOX_H295R_CORTISOL: CeeTox H295R High-throughput Steroidogenesis Assay for Cortisol (AID 2283438).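 Note: cortisol secreted into medium quantified by LC-MS/MS.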 The following applies: actives raise or lower the signal. The procedure, abridged: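 Read-out: cortisol in culture medium by reverse-phase C18 HPLC with ESI-positive tandem MS, after MTBE liquid-liquid extraction. Cells: human adrenal H295R, forskolin-primed (10 uM, 48 h) before 48 h chemical exposure in 0.1% DMSO.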

A short description of assay [9]: CEETOX_H295R_PROG: CeeTox H295R High-throughput Steroidogenesis Assay for Progesterone (PROG) (AID 2283442). The settings on record: actives raise or lower the signal. Put shortly: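 H295R human adrenal cells were prestimulated with 10 uM forskolin for 48 h, then exposed to test chemical (0.1% DMSO final) for 48 h. Medium progesterone was MTBE-extracted and quantified by HPLC-MS/MS, with bidirectional fitting against DMSO.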

Read-out in assay [10]: Tumor necrosis factor receptor superfamily member 6 (Homo sapiens) (UniProt P25445)
Kind of assay: LTEA_HepaRG_FAS: Life Technologies and Expression Analysis (LTEA) Assay for Fas cell surface death receptor (FAS) using HepaRG (AID 2283447). The settings on record: mRNA level, 48 h; actives raise or lower the signal. The procedure, abridged:
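FAS transcript level was measured by TaqMan qRT-PCR against three housekeeping genes after 48 h chemical exposure. Cells were HepaRG, 0.5% DMSO vehicle, with a top concentration of 100 uM and half-log dilutions over eight points, in duplicate.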

Read-out in assay [11]: Fatty acid synthase (Homo sapiens) (UniProt P49327)
Kind of assay: LTEA_HepaRG_FASN: Life Technologies and Expression Analysis (LTEA) Assay for Fatty Acid Synthase (FASN) using HepaRG (AID 2283448). The settings on record: mRNA level, 48 h; actives raise or lower the signal. Put shortly:
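HepaRG, 48 h exposure, 8-pt half-log series top 100 uM, 0.5% DMSO vehicle, duplicates. Readout: FASN transcript by Fluidigm qRT-PCR; housekeeping-normalized; bidirectional curve fit vs DMSO baseline.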

Read-out in assay [12]: Cyclin Dependent Kinase Inhibitor 1A (CDKN1A), CDKN1A (gene 1026)
Kind of assay: LTEA_HepaRG_CDKN1A: Life Technologies and Expression Analysis (LTEA) Assay for Cyclin Dependent Kinase Inhibitor 1A (CDKN1A) using HepaRG (AID 2283450). The settings on record: mRNA level, 48 h; actives raise or lower the signal. The procedure, abridged:
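Differentiated human HepaRG cells, pre-cultured 48 h, were exposed in duplicate for 48 h in serum-free induction medium to eight half-log concentrations up to 100 uM (0.5% DMSO). CDKN1A mRNA was measured by qRT-PCR, normalized to ACTB/GAPDH/POLR2A, bidirectionally fitted versus DMSO.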

Read-out in assay [13]: Cyclin D1 (CCND1), CCND1 (gene 595)
Put plainly: LTEA_HepaRG_CCND1: Life Technologies and Expression Analysis (LTEA) Assay for Cyclin D1 (CCND1) using HepaRG (AID 2283451).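 For AC50: TaqMan qRT-PCR transcript level normalised to ACTB GAPDH and POLR2A housekeeping genes.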 The settings on record: mRNA level, 48 h; actives raise or lower the signal. Put shortly: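 Differentiated human HepaRG cells in serum-free induction medium were exposed 48 h to eight half-log concentrations up to 100 uM in 0.5% DMSO; mRNA quantified by TaqMan qRT-PCR, normalized to ACTB, GAPDH, POLR2A, fitted bidirectionally versus DMSO.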

Read-out in assay [14]: catalase (CAT), CAT (gene 847)
Kind of assay: LTEA_HepaRG_CAT: Life Technologies and Expression Analysis (LTEA) Assay for catalase (CAT) using HepaRG (AID 2283452). The settings on record: mRNA level, 48 h; actives raise or lower the signal. The procedure, abridged: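 Expression of CAT was quantified by TaqMan qRT-PCR with ACTB/GAPDH/POLR2A normalization after 48 h chemical exposure of HepaRG. Eight-point half-log series, top 100 uM, in 0.5% DMSO; gain or loss fitted against vehicle.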

Assay [15] addresses Retinoic acid receptor RXR-alpha (Homo sapiens) (UniProt P19793). Kind of assay: OT_NURR1_NURR1RXRa_0480: Odyssey Thera (OT) 8-hour HEK293T Protein Complementation Assay for Nurr1/retinoid X receptor (RXR) (AID 2283385; active = hit-call score of the fitted dose curve at least 0.9, where 1 is the maximum). The procedure, abridged:
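Read-out: fluorescence from protein-fragment complementation between Nurr1 and RXRα in human HEK293T cells, 8 h after dosing. DMSO served as negative control; increased signal counted as activity.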

Read-out in assay [16]: Cyclin D2 (CCND2), CCND2 (gene 894)
Put plainly: LTEA_HepaRG_CCND2: Life Technologies and Expression Analysis (LTEA) Assay for Cyclin D2 (CCND2) using HepaRG (AID 2283449). The settings on record: mRNA level, 48 h; actives raise or lower the signal. The procedure, abridged:
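CCND2 transcript levels, quantified by qRT-PCR and normalised to three housekeeping genes, were fitted bidirectionally against 0.5% DMSO. HepaRG cultures were dosed 48 h in duplicate with an 8-point half-log series up to 100 uM.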

A short description of assay [17]: CEETOX_H295R_DOC: CeeTox H295R High-throughput Steroidogenesis Assay for DOC (AID 2283439). The settings on record: actives raise or lower the signal. The procedure, abridged: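 Human adrenocortical H295R cells, passages up to 10, received 10 uM forskolin for 48 h before chemical addition. After another 48 h exposure in 0.1% DMSO, secreted DOC was measured by LC-MS/MS, with gain or loss fitted against DMSO controls.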

Assay [18] is described as follows: CEETOX_H295R_ESTRADIOL: CeeTox H295R High-throughput Steroidogenesis Assay for Estradiol (AID 2283440).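 Note: estradiol secreted into medium quantified by LC-MS/MS after dansyl derivatisation.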 The following applies: actives raise or lower the signal. Put shortly:
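H295R adrenocortical cells were prestimulated with 10 uM forskolin for 48 h, then exposed to test chemical in 0.1% DMSO for 48 h. Medium estradiol was extracted with MTBE, dansyl-derivatized and quantified by HPLC-MS/MS; bidirectional fit versus DMSO.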

The nature of assay [19]: CEETOX_H295R_ESTRONE: CeeTox H295R High-throughput Steroidogenesis Assay for Estrone (AID 2283441).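 Note: estrone secreted into medium measured by LC-MS/MS after dansyl derivatization.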 The settings on record: actives raise or lower the signal. The procedure, abridged:
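Forskolin-stimulated H295R cells are treated 48 h with chemical, and estrone in the medium is measured by LC-MS/MS. Activity is fitted in both directions relative to DMSO controls, with chemicals diluted until MTT viability reaches at least 70%.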

Records with an inconclusive call do not appear. Activity calls are given as the source filed them. Rule for the calls, unless noted: active = hit-call score of the fitted dose curve at least 0.9, where 1 is the maximum; inactive = score below 0.9.

Sequence of Fatty acid synthase (Homo sapiens) (P49327 whole entry, looked up): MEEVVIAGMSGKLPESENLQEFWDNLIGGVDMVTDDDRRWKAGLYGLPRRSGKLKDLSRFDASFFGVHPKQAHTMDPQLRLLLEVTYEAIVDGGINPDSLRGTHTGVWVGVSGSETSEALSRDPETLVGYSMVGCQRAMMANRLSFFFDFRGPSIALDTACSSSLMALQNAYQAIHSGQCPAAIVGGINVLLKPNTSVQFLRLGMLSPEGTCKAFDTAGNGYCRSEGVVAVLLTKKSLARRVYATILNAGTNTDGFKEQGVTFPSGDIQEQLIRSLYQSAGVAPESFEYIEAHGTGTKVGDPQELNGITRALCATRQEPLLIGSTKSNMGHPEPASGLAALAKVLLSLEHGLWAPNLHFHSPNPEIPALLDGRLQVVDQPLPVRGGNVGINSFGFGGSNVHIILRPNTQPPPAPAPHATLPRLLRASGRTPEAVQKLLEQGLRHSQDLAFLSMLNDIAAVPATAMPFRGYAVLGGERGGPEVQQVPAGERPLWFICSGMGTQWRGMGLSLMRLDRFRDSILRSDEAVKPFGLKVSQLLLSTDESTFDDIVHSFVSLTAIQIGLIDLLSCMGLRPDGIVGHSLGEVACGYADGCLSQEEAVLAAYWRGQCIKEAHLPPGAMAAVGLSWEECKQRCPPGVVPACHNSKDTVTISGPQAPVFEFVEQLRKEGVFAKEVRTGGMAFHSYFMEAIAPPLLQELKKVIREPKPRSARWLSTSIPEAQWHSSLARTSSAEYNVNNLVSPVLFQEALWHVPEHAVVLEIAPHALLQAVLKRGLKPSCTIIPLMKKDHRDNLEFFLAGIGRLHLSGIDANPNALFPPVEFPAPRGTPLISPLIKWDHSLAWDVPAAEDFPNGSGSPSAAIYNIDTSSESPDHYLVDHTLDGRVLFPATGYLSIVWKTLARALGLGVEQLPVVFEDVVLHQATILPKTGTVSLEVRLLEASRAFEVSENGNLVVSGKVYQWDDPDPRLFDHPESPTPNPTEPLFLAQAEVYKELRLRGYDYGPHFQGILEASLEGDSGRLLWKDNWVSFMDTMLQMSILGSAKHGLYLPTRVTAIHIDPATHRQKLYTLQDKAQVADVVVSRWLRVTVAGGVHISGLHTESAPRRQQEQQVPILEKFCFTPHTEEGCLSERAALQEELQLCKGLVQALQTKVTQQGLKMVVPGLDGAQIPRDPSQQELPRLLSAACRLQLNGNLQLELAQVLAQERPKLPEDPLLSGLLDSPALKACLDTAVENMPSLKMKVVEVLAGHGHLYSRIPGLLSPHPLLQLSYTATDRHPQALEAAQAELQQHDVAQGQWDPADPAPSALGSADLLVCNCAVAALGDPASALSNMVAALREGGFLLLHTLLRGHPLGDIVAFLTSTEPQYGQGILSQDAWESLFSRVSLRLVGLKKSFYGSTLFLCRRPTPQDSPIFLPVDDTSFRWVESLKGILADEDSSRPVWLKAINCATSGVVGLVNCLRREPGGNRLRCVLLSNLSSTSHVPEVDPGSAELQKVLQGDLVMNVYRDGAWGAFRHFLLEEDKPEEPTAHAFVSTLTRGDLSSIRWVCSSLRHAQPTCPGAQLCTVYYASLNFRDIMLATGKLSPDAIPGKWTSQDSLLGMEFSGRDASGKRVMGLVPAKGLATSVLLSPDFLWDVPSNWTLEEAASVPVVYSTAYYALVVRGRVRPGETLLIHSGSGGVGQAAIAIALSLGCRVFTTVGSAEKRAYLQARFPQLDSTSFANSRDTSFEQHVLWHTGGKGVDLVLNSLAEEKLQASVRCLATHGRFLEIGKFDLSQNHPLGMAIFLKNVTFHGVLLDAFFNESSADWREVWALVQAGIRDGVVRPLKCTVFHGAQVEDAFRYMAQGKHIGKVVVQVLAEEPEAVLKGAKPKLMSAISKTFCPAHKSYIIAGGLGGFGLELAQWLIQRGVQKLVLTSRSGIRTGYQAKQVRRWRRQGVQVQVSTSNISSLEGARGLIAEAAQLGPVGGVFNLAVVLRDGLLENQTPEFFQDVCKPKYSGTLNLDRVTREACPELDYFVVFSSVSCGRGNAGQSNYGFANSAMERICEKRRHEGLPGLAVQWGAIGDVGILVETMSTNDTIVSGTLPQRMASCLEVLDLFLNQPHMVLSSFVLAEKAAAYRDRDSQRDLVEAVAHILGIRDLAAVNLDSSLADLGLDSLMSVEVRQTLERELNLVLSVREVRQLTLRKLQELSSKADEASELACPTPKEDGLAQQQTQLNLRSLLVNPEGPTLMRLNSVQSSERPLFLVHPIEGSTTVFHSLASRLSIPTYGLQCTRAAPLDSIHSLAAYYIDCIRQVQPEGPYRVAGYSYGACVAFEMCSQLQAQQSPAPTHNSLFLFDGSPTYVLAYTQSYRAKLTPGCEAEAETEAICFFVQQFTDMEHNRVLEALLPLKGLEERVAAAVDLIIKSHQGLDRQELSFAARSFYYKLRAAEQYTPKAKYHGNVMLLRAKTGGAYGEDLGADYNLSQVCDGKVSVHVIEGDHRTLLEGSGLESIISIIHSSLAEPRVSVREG
Sequence of Retinoic acid receptor RXR-alpha (Homo sapiens) (P19793 whole entry, looked up, the tested form may be a part): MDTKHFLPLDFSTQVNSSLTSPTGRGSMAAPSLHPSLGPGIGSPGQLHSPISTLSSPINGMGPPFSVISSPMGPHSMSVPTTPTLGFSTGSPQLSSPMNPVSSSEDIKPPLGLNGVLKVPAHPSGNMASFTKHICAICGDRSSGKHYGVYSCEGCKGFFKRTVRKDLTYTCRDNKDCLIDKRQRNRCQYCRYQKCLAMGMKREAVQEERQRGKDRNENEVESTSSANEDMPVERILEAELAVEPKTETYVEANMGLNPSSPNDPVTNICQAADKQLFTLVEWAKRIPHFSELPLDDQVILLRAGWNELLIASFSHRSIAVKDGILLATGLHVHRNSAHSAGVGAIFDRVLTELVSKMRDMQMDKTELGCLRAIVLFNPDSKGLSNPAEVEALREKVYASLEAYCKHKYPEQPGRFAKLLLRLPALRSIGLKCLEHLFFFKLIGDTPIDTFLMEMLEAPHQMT
Sequence of Peroxisome proliferator-activated receptor gamma (Homo sapiens) (P37231 whole entry, looked up, the tested form may be a part): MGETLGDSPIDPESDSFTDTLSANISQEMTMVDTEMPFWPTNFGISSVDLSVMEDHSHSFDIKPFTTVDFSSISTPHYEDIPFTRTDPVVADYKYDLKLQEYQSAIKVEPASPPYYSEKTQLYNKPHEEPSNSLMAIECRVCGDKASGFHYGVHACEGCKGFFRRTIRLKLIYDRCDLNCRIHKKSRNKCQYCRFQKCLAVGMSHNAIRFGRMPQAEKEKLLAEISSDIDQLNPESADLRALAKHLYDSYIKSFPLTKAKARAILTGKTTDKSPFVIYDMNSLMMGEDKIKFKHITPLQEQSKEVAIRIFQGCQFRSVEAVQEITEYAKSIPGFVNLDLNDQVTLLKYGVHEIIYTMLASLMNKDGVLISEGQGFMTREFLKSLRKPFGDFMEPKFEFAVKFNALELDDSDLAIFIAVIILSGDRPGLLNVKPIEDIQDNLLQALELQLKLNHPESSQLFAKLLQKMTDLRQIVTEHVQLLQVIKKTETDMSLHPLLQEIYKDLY

In the case of `CC(C)=CCCC(C)=CC=O`, the result in assay [1], in [2], in assay [3], in [4], in assay [5] and in [6] was inactive. In addition, the compound was called inactive in assay [9], in assay [10], in assay [11], in assay [12], in [13] and in assay [14]. For the same compound, the AC50 in [7] is 78.6 µM (active); in assay [8] it was 75 µM (active).

In the case of `On1ccccc1=S`, the outcome in assay [15], in assay [1], in assay [2], in assay [3], in assay [12] and in assay [13] was inactive. Also, the call in [14] was inactive.

`CCCC(=O)OCC`: the call in assay [1], in [2], in [3], in assay [10], in assay [11] and in assay [16] was inactive. Moreover, the result in assay [12], in [13] and in [14] was inactive.

`C=CCCCCCCCCC(=O)O`: the result in assay [1], in assay [2], in assay [3], in [4], in assay [6] and in assay [7] was inactive. The compound was classed as inactive in assay [8], in [17], in [18], in assay [19], in assay [9] and in assay [10]. Also, the compound was classed as inactive in assay [11], in assay [16], in assay [12], in [13] and in assay [14]. For the same compound, in assay [5], the half-maximal activity concentration (AC50) is 36.5 µM (active).

Turning to `CC(C)=CCC/C(C)=C\CO`, the outcome in [15], in assay [1], in [2], in assay [3], in assay [10] and in assay [16] was inactive. Also, the result in assay [12] and in assay [14] was inactive.

As for `CC[C@H]1CC[C@H](NCc2cc3c(cc2OC)[C@H]2C[C@H]2C(=O)N3C)[C@H](c2ccccc2)N1`, the compound was classed as inactive in assay [1], in assay [2], in assay [3], in assay [4], in assay [5] and in [6]. The result in assay [7], in assay [8], in assay [17], in assay [9], in assay [10] and in assay [16] was inactive. Also, the compound was called inactive in [12], in assay [13] and in assay [14]. The AC50 in [18] is 6.19 µM (active); in assay [19], 7.37 µM (active).

Regarding `CC(C)c1cccc(C(C)C)c1N1C(=O)c2ccc(O)cc2C1=O`, the compound was classed as inactive in assay [1], in assay [2], in assay [3], in [7], in assay [10] and in assay [16]. Moreover, the call in assay [12] and in [14] was inactive. Besides, the AC50 in assay [5] is 32.5 µM (active); in [6], 31.7 µM (active); in [8], 27.1 µM (active); in assay [17], 16.7 µM (active); in assay [9], 86.5 µM (active); in [13] it was 82.4 µM (active).

For the compound `COc1cccc(-c2ccc(/C=C\CN3CCCCCC3)cc2Cl)c1`, the half-maximal activity concentration (AC50) was 10.3 µM (active) in assay [15], 77.5 µM (active) in assay [10], 72.2 µM (active) in assay [13] and 69.7 µM (active) in assay [14]. Moreover, the compound was called inactive in assay [2], in [3], in assay [4], in assay [5], in [6] and in assay [7]. The compound was called inactive in [8], in assay [17], in assay [18], in assay [19], in assay [9] and in [12].

By AC50 is commonly meant the midpoint of the concentration-response curve, whichever way the signal moves.

Values taken from PubChem BioAssay (EPA / NIEHS).
